Here are results for 3 compounds from PubChem BioAssay AID651871 (Sanford-Burnham Center for Chemical Genomics, 2012).

For this experiment, the system named is H9c2. Description: protection of cardiomyocytes from stress damage, SAR follow-up, cell-based, panel, H9c2 and HL-1, ATP luminescence, set 2 (AID 651871).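 Note: cells exposed to stressor for 2 h before ATP readout; reference of the scale not given here.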 Particulars: H9c2/HL-1 cardiomyocytes, 2-deoxyglucose stress, with 2-deoxyglucose; run 11, at 79 µM (top of the series).

Where “and” joins values, the source holds several entries; their conditions need not be identical. Equal entries are not always repeated.

As for `CCOC(=O)c1cccc(NC(=O)CNC(=O)c2cc(-c3cc(OC)c(OC)c(OC)c3)nc3ccccc23)c1`, the activity (protection/inhibition) is 112%. With `COc1ccc2nc(-c3cc(OC)c(OC)c(OC)c3)cc(C(=O)NCC(=O)Nc3ccc(C(C)=O)cc3)c2c1` the figure was 68.6%. With `COc1ccc2c(c1OC)C(=O)N1c3ccccc3C(=O)N(Cc3cccc(Cl)c3Cl)C21` (stereo not drawn) the figure was 89.7% and 82.5% and -2.54%.
